# In PubChem BioAssay:
# The source made the active and inactive calls.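 Rule for the calls: active = normalized viability below 100% at a tested concentration; inactive = the rest.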
# Assay: ovarian cancer cell viability with rucaparib, profiling panel, oncology-focused library, rucaparib conditional (AID 1508598)
# Conditions: patient-derived ovarian cancer cells, CellTiter-Glo viability, 144 h; at 0.0195 µM; OCI-P5x cells; without rucaparib; stronger effect = lower value
row,SMILES,viability
1,C[C@@H](N)C1CCC(C(=O)Nc2ccncc2)CC1 (stereo partly drawn),102% (inactive)
2,CC(C)c1onc(-c2c(Cl)cccc2Cl)c1COc1ccc(/C=C/c2cccc(C(=O)O)c2)c(Cl)c1,98.8% (active)
3,O=c1cc(N2CCOCC2)oc2c(-c3ccccc3)cccc12,96% (active)
4,Cc1ccc(S(=O)(=O)/C=C/C#N)cc1,106% (inactive)
5,C[C@H](NC(=O)Cc1cc(F)cc(F)c1)C(=O)N[C@H](C(=O)OC(C)(C)C)c1ccccc1,102% (inactive)
6,O=C(O)Cc1cccc(OCCCN(Cc2cccc(C(F)(F)F)c2Cl)CC(c2ccccc2)c2ccccc2)c1,105% (inactive)

# Same assay, conditions: patient-derived ovarian cancer cells, CellTiter-Glo viability, 144 h; at 0.0781 µM; OCI-C5x cells; with rucaparib 10 µM; stronger effect = lower value; 100% = cells with rucaparib alone
row,SMILES,viability
1,C[C@@H](N)C1CCC(C(=O)Nc2ccncc2)CC1 (stereo partly drawn),113% (inactive)
2,CC(C)c1onc(-c2c(Cl)cccc2Cl)c1COc1ccc(/C=C/c2cccc(C(=O)O)c2)c(Cl)c1,99.7% (active)
3,O=c1cc(N2CCOCC2)oc2c(-c3ccccc3)cccc12,106% (inactive)
4,Cc1ccc(S(=O)(=O)/C=C/C#N)cc1,115% (inactive)
5,C[C@H](NC(=O)Cc1cc(F)cc(F)c1)C(=O)N[C@H](C(=O)OC(C)(C)C)c1ccccc1,115% (inactive)
6,O=C(O)Cc1cccc(OCCCN(Cc2cccc(C(F)(F)F)c2Cl)CC(c2ccccc2)c2ccccc2)c1,114% (inactive)

# Same assay, conditions: patient-derived ovarian cancer cells, CellTiter-Glo viability, 144 h; at 0.0781 µM; OCI-C5x cells; without rucaparib; stronger effect = lower value
row,SMILES,viability
1,C[C@@H](N)C1CCC(C(=O)Nc2ccncc2)CC1 (stereo partly drawn),107% (inactive)
2,CC(C)c1onc(-c2c(Cl)cccc2Cl)c1COc1ccc(/C=C/c2cccc(C(=O)O)c2)c(Cl)c1,105% (inactive)
3,O=c1cc(N2CCOCC2)oc2c(-c3ccccc3)cccc12,101% (inactive)
4,Cc1ccc(S(=O)(=O)/C=C/C#N)cc1,109% (inactive)
5,C[C@H](NC(=O)Cc1cc(F)cc(F)c1)C(=O)N[C@H](C(=O)OC(C)(C)C)c1ccccc1,117% (inactive)
6,O=C(O)Cc1cccc(OCCCN(Cc2cccc(C(F)(F)F)c2Cl)CC(c2ccccc2)c2ccccc2)c1,123% (inactive)

# Same assay, conditions: patient-derived ovarian cancer cells, CellTiter-Glo viability, 144 h; at 0.0781 µM; OCI-P5x cells; with rucaparib 20 µM; stronger effect = lower value; 100% = cells with rucaparib alone
row,SMILES,viability
1,C[C@@H](N)C1CCC(C(=O)Nc2ccncc2)CC1 (stereo partly drawn),96.5% (active)
2,CC(C)c1onc(-c2c(Cl)cccc2Cl)c1COc1ccc(/C=C/c2cccc(C(=O)O)c2)c(Cl)c1,104% (inactive)
3,O=c1cc(N2CCOCC2)oc2c(-c3ccccc3)cccc12,102% (inactive)
4,Cc1ccc(S(=O)(=O)/C=C/C#N)cc1,86.5% (active)
5,C[C@H](NC(=O)Cc1cc(F)cc(F)c1)C(=O)N[C@H](C(=O)OC(C)(C)C)c1ccccc1,107% (inactive)
6,O=C(O)Cc1cccc(OCCCN(Cc2cccc(C(F)(F)F)c2Cl)CC(c2ccccc2)c2ccccc2)c1,109% (inactive)

# Same assay, conditions: patient-derived ovarian cancer cells, CellTiter-Glo viability, 144 h; at 0.0781 µM; OCI-P5x cells; without rucaparib; stronger effect = lower value
row,SMILES,viability
1,C[C@@H](N)C1CCC(C(=O)Nc2ccncc2)CC1 (stereo partly drawn),102% (inactive)
2,CC(C)c1onc(-c2c(Cl)cccc2Cl)c1COc1ccc(/C=C/c2cccc(C(=O)O)c2)c(Cl)c1,97.9% (active)
3,O=c1cc(N2CCOCC2)oc2c(-c3ccccc3)cccc12,98.9% (active)
4,Cc1ccc(S(=O)(=O)/C=C/C#N)cc1,102% (inactive)
5,C[C@H](NC(=O)Cc1cc(F)cc(F)c1)C(=O)N[C@H](C(=O)OC(C)(C)C)c1ccccc1,101% (inactive)
6,O=C(O)Cc1cccc(OCCCN(Cc2cccc(C(F)(F)F)c2Cl)CC(c2ccccc2)c2ccccc2)c1,103% (inactive)

# Same assay, conditions: patient-derived ovarian cancer cells, CellTiter-Glo viability, 144 h; at 0.313 µM; OCI-C5x cells; with rucaparib 10 µM; stronger effect = lower value; 100% = cells with rucaparib alone
row,SMILES,viability
1,C[C@@H](N)C1CCC(C(=O)Nc2ccncc2)CC1 (stereo partly drawn),106% (inactive)
2,CC(C)c1onc(-c2c(Cl)cccc2Cl)c1COc1ccc(/C=C/c2cccc(C(=O)O)c2)c(Cl)c1,97.6% (active)
3,O=c1cc(N2CCOCC2)oc2c(-c3ccccc3)cccc12,106% (inactive)
4,Cc1ccc(S(=O)(=O)/C=C/C#N)cc1,115% (inactive)
5,C[C@H](NC(=O)Cc1cc(F)cc(F)c1)C(=O)N[C@H](C(=O)OC(C)(C)C)c1ccccc1,106% (inactive)
6,O=C(O)Cc1cccc(OCCCN(Cc2cccc(C(F)(F)F)c2Cl)CC(c2ccccc2)c2ccccc2)c1,114% (inactive)

# Same assay, conditions: patient-derived ovarian cancer cells, CellTiter-Glo viability, 144 h; at 0.313 µM; OCI-C5x cells; without rucaparib; stronger effect = lower value
row,SMILES,viability
1,C[C@@H](N)C1CCC(C(=O)Nc2ccncc2)CC1 (stereo partly drawn),120% (inactive)
2,CC(C)c1onc(-c2c(Cl)cccc2Cl)c1COc1ccc(/C=C/c2cccc(C(=O)O)c2)c(Cl)c1,97.8% (active)
3,O=c1cc(N2CCOCC2)oc2c(-c3ccccc3)cccc12,108% (inactive)
4,Cc1ccc(S(=O)(=O)/C=C/C#N)cc1,116% (inactive)
5,C[C@H](NC(=O)Cc1cc(F)cc(F)c1)C(=O)N[C@H](C(=O)OC(C)(C)C)c1ccccc1,125% (inactive)
6,O=C(O)Cc1cccc(OCCCN(Cc2cccc(C(F)(F)F)c2Cl)CC(c2ccccc2)c2ccccc2)c1,119% (inactive)

# Same assay, conditions: patient-derived ovarian cancer cells, CellTiter-Glo viability, 144 h; at 0.313 µM; OCI-P5x cells; with rucaparib 20 µM; stronger effect = lower value; 100% = cells with rucaparib alone
row,SMILES,viability
1,C[C@@H](N)C1CCC(C(=O)Nc2ccncc2)CC1 (stereo partly drawn),99.7% (active)
2,CC(C)c1onc(-c2c(Cl)cccc2Cl)c1COc1ccc(/C=C/c2cccc(C(=O)O)c2)c(Cl)c1,106% (inactive)
3,O=c1cc(N2CCOCC2)oc2c(-c3ccccc3)cccc12,98% (active)
4,Cc1ccc(S(=O)(=O)/C=C/C#N)cc1,90.2% (active)
5,C[C@H](NC(=O)Cc1cc(F)cc(F)c1)C(=O)N[C@H](C(=O)OC(C)(C)C)c1ccccc1,102% (inactive)
6,O=C(O)Cc1cccc(OCCCN(Cc2cccc(C(F)(F)F)c2Cl)CC(c2ccccc2)c2ccccc2)c1,93.8% (active)
